A structure can be active in one record and inactive in another. Active and inactive are the calls of the source. The calls were made as follows: active = hit-call score of the fitted dose curve at least 0.9, where 1 is the maximum; inactive = score below 0.9.

From PubChem BioAssay (EPA / NIEHS) come the findings set out here.

Chain of Nuclear respiratory factor 1 (Homo sapiens) (Q16656 whole entry, looked up): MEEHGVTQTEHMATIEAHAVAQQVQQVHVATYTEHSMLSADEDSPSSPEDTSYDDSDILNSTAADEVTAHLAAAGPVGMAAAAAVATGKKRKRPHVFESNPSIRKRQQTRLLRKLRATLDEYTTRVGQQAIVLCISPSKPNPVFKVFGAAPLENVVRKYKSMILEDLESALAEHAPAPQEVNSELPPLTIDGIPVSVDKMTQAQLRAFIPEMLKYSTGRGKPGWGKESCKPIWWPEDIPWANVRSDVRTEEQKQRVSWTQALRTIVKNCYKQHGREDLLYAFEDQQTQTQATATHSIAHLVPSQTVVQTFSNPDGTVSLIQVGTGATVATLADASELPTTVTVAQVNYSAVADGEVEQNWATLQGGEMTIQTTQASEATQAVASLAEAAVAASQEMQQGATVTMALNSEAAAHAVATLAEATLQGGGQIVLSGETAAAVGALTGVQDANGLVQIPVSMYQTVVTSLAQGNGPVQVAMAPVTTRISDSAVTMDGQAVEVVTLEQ

The target in one experiment is Transcriptional activator Myb (Homo sapiens) (UniProt P10242). As to the kind of experiment: ATG_Myb_CIS: Attagene CIS-FACTORIAL HepG2 Assay for human Myeloblastosis (Myb) Proto-Oncogene Transcription Factor (AID 2282986). Conditions: HepG2 Attagene CIS-FACTORIAL Myb reporter transcription; actives raise or lower the signal. The gist of the method: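 Fluorescence signals from capillary electrophoresis of RT-PCR-amplified reporter cDNA give the read-out. Cells: HepG2 transfected with multiple cis-regulated reporter units. Exposure lasts 24 hours; DMSO defines baseline for gain or loss of signal.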
Chain of Transcriptional activator Myb (Homo sapiens) (P10242 whole entry, looked up): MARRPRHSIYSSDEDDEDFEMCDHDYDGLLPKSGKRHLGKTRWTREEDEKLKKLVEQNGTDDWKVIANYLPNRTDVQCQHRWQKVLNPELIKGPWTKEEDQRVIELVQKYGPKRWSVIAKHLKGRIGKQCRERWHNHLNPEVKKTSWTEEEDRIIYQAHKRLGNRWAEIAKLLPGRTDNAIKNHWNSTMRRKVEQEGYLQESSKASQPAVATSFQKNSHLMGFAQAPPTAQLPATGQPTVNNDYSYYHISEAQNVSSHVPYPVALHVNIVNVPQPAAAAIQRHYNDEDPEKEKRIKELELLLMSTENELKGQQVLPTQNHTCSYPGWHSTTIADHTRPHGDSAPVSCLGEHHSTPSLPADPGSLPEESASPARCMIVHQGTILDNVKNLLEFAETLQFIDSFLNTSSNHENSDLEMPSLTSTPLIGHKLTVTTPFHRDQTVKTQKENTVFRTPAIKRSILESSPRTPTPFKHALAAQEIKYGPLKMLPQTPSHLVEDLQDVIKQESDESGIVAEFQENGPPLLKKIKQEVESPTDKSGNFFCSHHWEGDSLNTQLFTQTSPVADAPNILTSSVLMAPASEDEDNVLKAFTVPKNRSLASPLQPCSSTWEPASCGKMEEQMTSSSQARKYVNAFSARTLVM
Take `Cc1occc1C(=O)Nc1ccc(C(=O)N2CCC(F)(F)/C(=C\C(=O)N3CCC(N4CCCCC4)CC3)c3ccccc32)cc1`: the outcome was inactive.

Consider `O=c1c(-c2ccc(O)cc2)coc2cc(O)cc(O)c12`, for which the outcome was inactive.

On to `O=C(O)c1ccccc1-n1cc(C(=O)O)c(=O)c2cc(Nc3c(F)cc(F)cc3Cl)c(Cl)cc21`, for which the compound was classed as inactive.

As to `Cc1cc(F)ccc1-c1cc(N2CC[C@@H](O)[C@H]2CO)ncc1N(C)C(=O)C(C)(C)c1cc(C(F)(F)F)cc(C(F)(F)F)c1`, the call was inactive.

Turning to `CCCCOC(=O)c1ccc(O)cc1`, the AC50 was 162 µM (active) and the compound was called inactive.

For the compound `O=C(O)Cc1cc(I)c(Oc2ccc(O)c(I)c2)c(I)c1`, the compound was classed as inactive.

Consider `CC[C@@H]1C[C@H](N(Cc2cc(C(F)(F)F)cc(C(F)(F)F)c2)C(C)=O)c2cc(C(F)(F)F)ccc2N1C(=O)OC(C)C`, for which the call was inactive.

In the case of `Cc1oc2c(NC(=O)c3c(Cl)cccc3Cl)cccc2c1C(C)(C)O`, the call was inactive.

Turning to `CC(=O)N1CCN(c2ccc(OC[C@H]3CO[C@](Cn4ccnc4)(c4ccc(Cl)cc4Cl)O3)cc2)CC1`, the call was inactive.

`CCCCCCCCOC(=O)c1cc(O)c(O)c(O)c1`: the compound was called inactive.

Take `Cc1cn([C@H]2C[C@H](N=[N+]=[N-])[C@@H](CO)O2)c(=O)[nH]c1=O`: the outcome was inactive.

Consider `CN(C)C(=O)C1(N2CCCCC2)CCN(CC[C@@]2(c3ccc(Cl)c(Cl)c3)CN(C(=O)c3ccccc3)CCO2)CC1`, for which the outcome was inactive.

For the compound `O=C1O[C@H]([C@@H](O)CO)C(O)=C1O`, the result was inactive.

As for `Oc1ccc2ccccc2c1`, the outcome was inactive.

With `O=C(Nc1ccc(Cl)cc1)Nc1ccc(Cl)c(Cl)c1`, the compound was called inactive.

On to `O=CCCCC=O`, for which the call was inactive.

Take `COc1ccc2cc(S(=O)(=O)N[C@H](CC(=O)N[C@H](Cc3ccc(CN4[C@H](C)CCC[C@@H]4C)cc3)C(=O)N(C)C(C)C)c3ccc4c(c3)OCO4)ccc2c1`: the compound was classed as inactive.

With `Cc1c2ccccc2c(C)c2c1ccc1ccccc12`, the call was inactive.

For the compound `O=C(O)Cn1c(=O)n(Cc2ccc(Br)cc2F)c(=O)c2ccc(Cl)cc21`, the compound was classed as inactive.

Take `CCCCCCCCCCCC[N+](C)(C)C`: the call was inactive.

On to `NC(=O)c1nc(-c2cccc(-c3cc(F)ccc3OCC(F)(F)C(F)(F)F)c2)n[nH]1`, for which the call was inactive.

Turning to `CC(C)(C)c1csc(-c2cc3cc(OCc4ccccc4CC(=O)O)ccc3o2)n1`, the call was inactive.

Take `CC/C(=C(/CC)c1ccc(O)cc1)c1ccc(O)cc1`: the compound was classed as inactive.

For `CCOC(=O)O[C@H](C)OC(=O)c1ccc2c(c1)cc(C(=O)NC1CCN(C(C)C)CC1)n2Cc1cc(-c2ccc(Cl)s2)on1`, the compound was called inactive.

Turning to `COCC(C)OCC(C)OCC(C)O` (stereo unspecified), the outcome was inactive.

For the compound `CN1C(=O)N(c2ccccc2Br)Cc2cnc(Nc3ccc4c(c3)OCC(CO)O4)nc21` (stereo unspecified), the result was inactive.

`c1ccc(C[n+]2cccc3ccccc32)cc1`: the compound was classed as inactive.

On to `CCN(Cc1cccnc1)C(=O)c1cccc(Cl)c1[C@]1(C)C(=O)N(Cc2ccc(OC)cc2OC)c2ccc(Cl)cc21`, for which the compound was called inactive.

As for `COc1cccc([C@H](O)C2CCN(CCc3ccc(F)cc3)CC2)c1OC`, the compound was called inactive.

Regarding `O=C1CCC(C2CCCCC2)CC1`, the AC50 was 147 µM (active) and the call was inactive.

Turning to `COc1cc(C(=O)NC2CCN(C)CC2)ccc1Nc1ncc2c(n1)N(C1CCCC1)CC(F)(F)C(=O)N2C`, the call was inactive.

In the case of `CCO[Si](CCCNC(N)=O)(OCC)OCC`, the result was inactive.

In the case of `Cc1ccc2oc(CN(Cc3ccccc3)C(=O)Nc3c(F)cc(F)cc3F)c(-c3ccc(Cl)cc3)c2c1`, the call was inactive.

As for `O=C(OCCCCCCOC(=O)c1ccccc1)c1ccccc1`, the compound was classed as inactive.

On to `CC(C)(c1cc(Br)c(O)c(Br)c1)c1cc(Br)c(O)c(Br)c1`, for which the result was inactive.

As to `C[C@]12CC[C@@H]3c4ccc(O)cc4CC[C@H]3[C@@H]1CC[C@H]2O`, the outcome was inactive.

As to `Clc1ccccc1C(c1ccccc1)(c1ccccc1)n1ccnc1`, the outcome was inactive.

On to `CCCCOC(=O)CC(CC(=O)OCCCC)(OC(C)=O)C(=O)OCCCC`, for which the compound was classed as inactive.

A further experiment concerns the target Nuclear respiratory factor 1 (Homo sapiens) (UniProt Q16656). As to the kind of experiment: ATG_NRF1_CIS: Attagene CIS-FACTORIAL HepG2 Assay for human Nuclear Respiratory Factor 1 (NRF1) Orphan Gene (AID 2282987). The settings on record: HepG2 NRF1 cis-element reporter, Attagene multiplex; actives raise or lower the signal. A digest of the protocol:
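Transcriptional reporter readout, one component of a 52-endpoint multiplexed HepG2 panel. Exposure 24 h; mRNA detected via RT-PCR and fluorescent capillary electrophoresis; fitting in both directions against DMSO.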
Turning to `Cc1occc1C(=O)Nc1ccc(C(=O)N2CCC(F)(F)/C(=C\C(=O)N3CCC(N4CCCCC4)CC3)c3ccccc32)cc1`, the call was inactive.

For the compound `O=c1c(-c2ccc(O)cc2)coc2cc(O)cc(O)c12`, the result was inactive.

As for `O=C(O)c1ccccc1-n1cc(C(=O)O)c(=O)c2cc(Nc3c(F)cc(F)cc3Cl)c(Cl)cc21`, the compound was called inactive.

On to `Cc1cc(F)ccc1-c1cc(N2CC[C@@H](O)[C@H]2CO)ncc1N(C)C(=O)C(C)(C)c1cc(C(F)(F)F)cc(C(F)(F)F)c1`, for which the compound was called inactive.

For `CCCCOC(=O)c1ccc(O)cc1`, the AC50 was 100 µM (active) and the compound was called inactive.

`O=C(O)Cc1cc(I)c(Oc2ccc(O)c(I)c2)c(I)c1`: the AC50 was 159 µM (active) and the compound was classed as inactive.

Turning to `CC[C@@H]1C[C@H](N(Cc2cc(C(F)(F)F)cc(C(F)(F)F)c2)C(C)=O)c2cc(C(F)(F)F)ccc2N1C(=O)OC(C)C`, the compound was classed as inactive.

For `Cc1oc2c(NC(=O)c3c(Cl)cccc3Cl)cccc2c1C(C)(C)O`, the compound was classed as inactive.

As for `CC(=O)N1CCN(c2ccc(OC[C@H]3CO[C@](Cn4ccnc4)(c4ccc(Cl)cc4Cl)O3)cc2)CC1`, the compound was called inactive.

For the compound `CCCCCCCCOC(=O)c1cc(O)c(O)c(O)c1`, the call was inactive.

Turning to `Cc1cn([C@H]2C[C@H](N=[N+]=[N-])[C@@H](CO)O2)c(=O)[nH]c1=O`, the compound was classed as inactive.

Take `CN(C)C(=O)C1(N2CCCCC2)CCN(CC[C@@]2(c3ccc(Cl)c(Cl)c3)CN(C(=O)c3ccccc3)CCO2)CC1`: the compound was classed as inactive.

Turning to `O=C1O[C@H]([C@@H](O)CO)C(O)=C1O`, the call was inactive.

As for `Oc1ccc2ccccc2c1`, the outcome was inactive.

With `O=C(Nc1ccc(Cl)cc1)Nc1ccc(Cl)c(Cl)c1`, the compound was called inactive.

Consider `O=CCCCC=O`, for which the call was inactive.

Consider `COc1ccc2cc(S(=O)(=O)N[C@H](CC(=O)N[C@H](Cc3ccc(CN4[C@H](C)CCC[C@@H]4C)cc3)C(=O)N(C)C(C)C)c3ccc4c(c3)OCO4)ccc2c1`, for which the outcome was inactive.

Take `Cc1c2ccccc2c(C)c2c1ccc1ccccc12`: the result was inactive.

Consider `O=C(O)Cn1c(=O)n(Cc2ccc(Br)cc2F)c(=O)c2ccc(Cl)cc21`, for which the compound was classed as inactive.

With `CCCCCCCCCCCC[N+](C)(C)C`, the outcome was inactive.

For `NC(=O)c1nc(-c2cccc(-c3cc(F)ccc3OCC(F)(F)C(F)(F)F)c2)n[nH]1`, the call was inactive.

As to `CC(C)(C)c1csc(-c2cc3cc(OCc4ccccc4CC(=O)O)ccc3o2)n1`, the compound was called inactive.

For `CC/C(=C(/CC)c1ccc(O)cc1)c1ccc(O)cc1`, the compound was classed as inactive.

With `CCOC(=O)O[C@H](C)OC(=O)c1ccc2c(c1)cc(C(=O)NC1CCN(C(C)C)CC1)n2Cc1cc(-c2ccc(Cl)s2)on1`, the compound was called inactive.

For `COCC(C)OCC(C)OCC(C)O` (stereo unspecified), the compound was classed as inactive.

For the compound `CN1C(=O)N(c2ccccc2Br)Cc2cnc(Nc3ccc4c(c3)OCC(CO)O4)nc21` (stereo unspecified), the compound was classed as inactive.

Take `c1ccc(C[n+]2cccc3ccccc32)cc1`: the result was inactive.

As for `CCN(Cc1cccnc1)C(=O)c1cccc(Cl)c1[C@]1(C)C(=O)N(Cc2ccc(OC)cc2OC)c2ccc(Cl)cc21`, the AC50 was 9.65 µM (active).

In the case of `COc1cccc([C@H](O)C2CCN(CCc3ccc(F)cc3)CC2)c1OC`, the compound was called inactive.

On to `O=C1CCC(C2CCCCC2)CC1`, for which the compound was classed as inactive.

Regarding `COc1cc(C(=O)NC2CCN(C)CC2)ccc1Nc1ncc2c(n1)N(C1CCCC1)CC(F)(F)C(=O)N2C`, the result was inactive.

Take `CCO[Si](CCCNC(N)=O)(OCC)OCC`: the compound was called inactive.

On to `Cc1ccc2oc(CN(Cc3ccccc3)C(=O)Nc3c(F)cc(F)cc3F)c(-c3ccc(Cl)cc3)c2c1`, for which the outcome was inactive.

For the compound `O=C(OCCCCCCOC(=O)c1ccccc1)c1ccccc1`, the result was inactive.

With `CC(C)(c1cc(Br)c(O)c(Br)c1)c1cc(Br)c(O)c(Br)c1`, the AC50 was 53.3 µM (active) and the outcome was inactive.

Take `C[C@]12CC[C@@H]3c4ccc(O)cc4CC[C@H]3[C@@H]1CC[C@H]2O`: the outcome was inactive.

In the case of `Clc1ccccc1C(c1ccccc1)(c1ccccc1)n1ccnc1`, the compound was called inactive.

In the case of `CCCCOC(=O)CC(CC(=O)OCCCC)(OC(C)=O)C(=O)OCCCC`, the result was inactive.

What is called AC50 is the concentration giving half of the maximal activity seen.
